Bioassay records from PubChem.
Sampled rows, rich in hits. Any-hit rate of the full collection: about 3.3%.
NOD2-RIPK2 inh – blocks binding of human NOD2 to RIPK2; O43353; CHO BLA complementation NOD2-RIPK2, CCF4 ratio; inhibition, % at 4.98 µM; 360,000 compounds, 0.38% hits; in the data active = inhibition above about 21%
rCAG binder – binds r(CAG) RNA repeats. inhibition, % at 3 µM. r(CAG) RNA repeat, TO-PRO-1 dye displacement fluorescence. 370,000 compounds, 1.3% hits. AID 651821;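 active = inhibition above the plate cutoff, the mean of all test compounds on that plate plus 3 SD, cut at about 35% in these data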;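 also: higher means more dye released from RNA so lower well fluorescence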
PRMT1 FP inh – inhibitors of human PRMT1; Q99873; recombinant PRMT1, activity-based probe fluorescence polarization; inhibition, % at 2.79 µM; 370,000 compounds, 1.3% hits; AID 652257;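 active = inhibition above about 21% made by adding two undisclosed values, limit read from the data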
ABHD5-PLIN5 inh – blocks binding of human ABHD5 to perilipin-5; 360,000 compounds, 0.78% hits; Q00G26+Q8WTS1; inhibition, % at 4 µM; Split G. princeps luciferase complementation, luminescence, 4 h;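 active = inhibition above the mean inhibition across every tested compound plus 3 SD, cut at about 22% in these data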
TLR4-MyD88 BLA – TLR4-MyD88 interaction inhibition in cells; O00206+Q99836; AID 861; 200,000 compounds, 0.18% hits; inhibition, % at 8.4 µM; HeLa CL3-4 TLR4/MyD88 BLA complementation, FRET ratio; in the data active = inhibition above about 25%
Target sequence (O00206 whole entry, looked up): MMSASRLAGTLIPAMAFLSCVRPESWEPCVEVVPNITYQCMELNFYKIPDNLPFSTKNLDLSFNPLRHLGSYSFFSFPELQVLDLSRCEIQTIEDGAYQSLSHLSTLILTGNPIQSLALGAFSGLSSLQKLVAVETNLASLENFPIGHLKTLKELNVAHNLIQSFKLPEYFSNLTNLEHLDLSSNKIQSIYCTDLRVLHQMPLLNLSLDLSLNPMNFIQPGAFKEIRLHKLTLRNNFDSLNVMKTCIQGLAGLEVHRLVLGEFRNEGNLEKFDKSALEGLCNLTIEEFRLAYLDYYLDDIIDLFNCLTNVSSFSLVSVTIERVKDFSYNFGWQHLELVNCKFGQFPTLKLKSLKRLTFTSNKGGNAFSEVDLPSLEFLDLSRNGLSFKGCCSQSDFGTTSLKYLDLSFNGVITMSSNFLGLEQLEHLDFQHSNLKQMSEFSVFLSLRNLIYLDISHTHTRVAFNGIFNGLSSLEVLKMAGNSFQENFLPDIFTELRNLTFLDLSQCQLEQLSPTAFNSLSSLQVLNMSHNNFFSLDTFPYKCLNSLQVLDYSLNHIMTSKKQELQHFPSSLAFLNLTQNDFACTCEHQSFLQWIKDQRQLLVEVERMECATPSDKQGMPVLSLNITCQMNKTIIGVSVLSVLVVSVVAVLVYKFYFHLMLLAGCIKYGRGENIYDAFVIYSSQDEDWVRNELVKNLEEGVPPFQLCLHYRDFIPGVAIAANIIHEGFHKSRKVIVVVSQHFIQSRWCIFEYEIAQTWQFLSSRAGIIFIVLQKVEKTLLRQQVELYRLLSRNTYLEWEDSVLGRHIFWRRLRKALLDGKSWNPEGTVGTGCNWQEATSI
Target sequence (Q99836 whole entry, looked up): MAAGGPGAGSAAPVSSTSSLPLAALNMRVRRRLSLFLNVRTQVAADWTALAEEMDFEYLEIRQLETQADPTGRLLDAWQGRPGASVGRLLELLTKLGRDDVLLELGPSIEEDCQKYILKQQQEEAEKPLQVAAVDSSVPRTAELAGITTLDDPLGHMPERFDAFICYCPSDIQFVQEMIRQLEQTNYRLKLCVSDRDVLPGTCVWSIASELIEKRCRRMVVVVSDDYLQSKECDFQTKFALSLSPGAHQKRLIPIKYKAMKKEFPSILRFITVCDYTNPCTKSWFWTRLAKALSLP
TLR9-MyD88 block – TLR9-MyD88 interaction inhibition | CHO BLA complementation TLR9-MyD88, CCF4 FRET ratio | inhibition, % at 4.98 µM | 340,000 compounds, 0.21% hits | AID 504734 | Q9NR96+Q99836;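 active = inhibition above the mean over all tested compounds plus 3 SD, cut at about 21% in these data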
TLR9-MyD88 conf – TLR9-MyD88 interaction inhibition, confirmation. shares compounds with TLR9-MyD88 block. CHO TLR9/MyD88 BLA complementation, CCF4 FRET ratio. inhibition, % at 4.98 µM. 680 compounds, 51% hits. AID 540250;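 active = mean inhibition across three repeats above about 21% taken from the earlier screen, limit read from the data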;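 also: blue over green emission ratio reports constitutive TLR9 MyD88 association via BLA complementation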
BLA counter-1 – counter-screen for TLR9-MyD88 inhibitors: non-selective beta-lactamase inhibitors; inhibition, % at 4.98 µM; shares compounds with TLR9-MyD88 block; AID 540251; 680 compounds, 7% hits; CHO-BLA cells, CCF4 FRET ratio, BLA reporter;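 active = mean inhibition above a 50% cutoff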;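 also: counterscreen of TLR9-MyD88 hits on CMV-driven BLA in CHO-K1 cells; higher means less blue over green ratio so more BLA blockade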
TLR9 CHO tox – CHO cell toxicity counter-screen for TLR9-MyD88 inhibitors | AID 588336 | shares compounds with TLR9-MyD88 block | 680 compounds, 39% hits | inhibition, % at 4.98 µM | TLR9-MyD88 CHO cells cytotoxicity, luminescence; in the data active = inhibition above about 11%
ABHD5-PLIN5 conf – ABHD5-PLIN5 interaction inhibition, confirmed | shares compounds with ABHD5-PLIN5 inh | biochemical ABHD5-PLIN5 interaction, luminescence | inhibition, % at 4 µM | 2,200 compounds, 67% hits | AID 651612; in the data active = inhibition above about 23%
HNF4 counter – HNF4 split-luciferase signal hit, counter-screen; shares compounds with ABHD5-PLIN5 inh; inhibition, % at 4 µM; HNF4 dimerization, luminescence, biochemical; 2,200 compounds, 77% hits;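 active = mean inhibition across replicate wells exceeding the computed hit threshold, cut at about 13% in these data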;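 also: light from luciferase halves that rejoin when HNF4 fusion proteins dimerize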
NOD2 RIPK2 conf – confirmation of human NOD2-RIPK2 interaction inhibitors. shares compounds with NOD2-RIPK2 inh. CHO cells, NOD2-RIPK2 BLA complementation, CCF4 FRET. inhibition, % at 4.98 µM. 1,200 compounds, 70% hits;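 active = mean inhibition across replicates above a set limit taken from the earlier primary screen, cut at about 21% in these data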
BLA counter-2 – NOD2-RIPK2 counterscreen BLA reporter activity; shares compounds with NOD2-RIPK2 inh; CHO BLA reporter, CCF4 FRET ratio; inhibition, % at 4.98 µM; 1,200 compounds, 57% hits; AID 624371;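 active = mean inhibition above the low-control mean inhibition plus three low-control SD, cut at about 11% in these data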
Of the large screens only hits and unclear results are named; the others gave an inactive call (follow-up assays come after a bar, where shown); ! = repeats disagree.

O=[N+]([O-])c1ccc(C2=NN(c3ccccc3)C(c3ccco3)C2)cc1 (configuration not stated)	NOD2-RIPK2 inh 41.2, TLR9-MyD88 block 58.8 (no result: TLR4-MyD88 BLA) | TLR9-MyD88 conf 40.3 | BLA counter-1 inactive | TLR9 CHO tox inactive | NOD2 RIPK2 conf 73.1 | BLA counter-2 68.9
Cc1ccccc1-n1c(C)cc(/C=N/Nc2ccc([N+](=O)[O-])cn2)c1C	NOD2-RIPK2 inh 27.6, TLR9-MyD88 block 36.6 | TLR9-MyD88 conf 20.8 | BLA counter-1 inactive | TLR9 CHO tox 10.3 | NOD2 RIPK2 conf 38.0 | BLA counter-2 39.9
Cc1ccsc1C(=O)Nc1ccc(S(=O)(=O)N2CCOCC2)cc1	none (no result: TLR4-MyD88 BLA)
CCNC(=S)N(CCc1c(C)[nH]c2ccc(Cl)cc12)Cc1ccco1	none
CCOC(=O)[C@@H](NC(=O)CC[C@H]1O[C@@H](n2ccc(=O)[nH]c2=O)[C@H](O)[C@@H]1O)C(C)C	none (no result: TLR4-MyD88 BLA, TLR9-MyD88 block)
CCc1ccc(Nc2n[n+](-c3ccccc3)c(-c3c(Cl)cccc3Cl)s2)cc1	NOD2-RIPK2 inh 68.2, TLR9-MyD88 block 79.8 (no result: TLR4-MyD88 BLA) | TLR9-MyD88 conf 43.4 | BLA counter-1 inactive | TLR9 CHO tox 28.7 | NOD2 RIPK2 conf 75.0 | BLA counter-2 62.6
Nc1nc2c(ncn2[C@@H]2O[C@H](CNS(=O)(=O)C3CC3)[C@@H](O)[C@H]2O)c(=O)[nH]1	none (no result: TLR4-MyD88 BLA, TLR9-MyD88 block)
CCOC(=O)c1ccc(N2C(=O)CC(N3CCC(O)(c4ccc(Br)cc4)CC3)C2=O)cc1 (configuration not stated)	none
CN(C)c1ccc(/C=C2\Oc3ccc(C#Cc4cccc(N)c4)cc3C2=O)cc1	NOD2-RIPK2 inh 49.4, TLR9-MyD88 block 45.0 (no result: rCAG binder, PRMT1 FP inh, TLR4-MyD88 BLA) | TLR9-MyD88 conf 53.3 | BLA counter-1 60.0 | TLR9 CHO tox inactive | NOD2 RIPK2 conf 70.6 | BLA counter-2 78.5
O=c1c2ccccc2nc(/C=C/c2ccccc2)n1CCCO	none (no result: TLR4-MyD88 BLA)
Cc1ccccc1NC(=O)/C=C/c1ccc([N+](=O)[O-])s1	NOD2-RIPK2 inh 39.1, ABHD5-PLIN5 inh 28.6, TLR9-MyD88 block 27.0 (no result: rCAG binder, PRMT1 FP inh) | TLR9-MyD88 conf 28.3 | BLA counter-1 inactive | TLR9 CHO tox 95.9 | NOD2 RIPK2 conf 37.5 | BLA counter-2 41.1
Nc1c(-c2cccc([N+](=O)[O-])c2)nc2ccccn12	none
CCC(Oc1ccccc1)C(=O)Nc1ccccc1OC (configuration not stated)	none
O=S(=O)(Nc1cccc2cccnc12)c1ccccc1	NOD2-RIPK2 inh 38.8, TLR9-MyD88 block 34.9 (no result: TLR4-MyD88 BLA) | TLR9-MyD88 conf inactive | BLA counter-1 inactive | TLR9 CHO tox 98.4 | NOD2 RIPK2 conf 54.2 | BLA counter-2 17.6
CN(C)c1ccc(/C=C/c2nc3ccccc3c(=O)n2CCO)cc1	NOD2-RIPK2 inh 34.7, TLR9-MyD88 block 44.7 (no result: TLR4-MyD88 BLA) | TLR9-MyD88 conf inactive | BLA counter-1 inactive | TLR9 CHO tox inactive | NOD2 RIPK2 conf inactive | BLA counter-2 27.8
Cc1ccc(C(=O)Sc2cccccc2=O)cc1	NOD2-RIPK2 inh 34.9, PRMT1 FP inh 45.4, TLR9-MyD88 block 29.7 (no result: TLR4-MyD88 BLA) | TLR9-MyD88 conf 21.4 | BLA counter-1 inactive | TLR9 CHO tox 98.8 | NOD2 RIPK2 conf 48.3 | BLA counter-2 15.6
O=c1c(O)c(-c2cccs2)oc2ccccc12	NOD2-RIPK2 inh 29.5, TLR9-MyD88 block 20.9 | TLR9-MyD88 conf inactive | BLA counter-1 inactive | TLR9 CHO tox inactive | NOD2 RIPK2 conf 41.0 | BLA counter-2 38.4
O=C(c1ccccc1)c1cc(Cl)ccc1N1C(=O)C=CC1=O	NOD2-RIPK2 inh 58.8, PRMT1 FP inh 90.6, ABHD5-PLIN5 inh 38.2, TLR9-MyD88 block 33.1 | TLR9-MyD88 conf 37.5 | BLA counter-1 inactive | TLR9 CHO tox 96.3 | ABHD5-PLIN5 conf 47.1 | HNF4 counter 97.8 | NOD2 RIPK2 conf 89.0 | BLA counter-2 22.6
CCOC(=O)C1(C)CCCCN1C(=O)c1ccc(F)c(C)c1 (configuration not stated)	none (no result: TLR4-MyD88 BLA, TLR9-MyD88 block)
O=C1/C(=C/c2cccc(F)c2)Oc2cc(O)ccc21	NOD2-RIPK2 inh 31.8, TLR9-MyD88 block 25.5 (no result: TLR4-MyD88 BLA) | TLR9-MyD88 conf inactive | BLA counter-1 inactive | TLR9 CHO tox inactive | NOD2 RIPK2 conf 43.6 | BLA counter-2 42.0
CCn1c2ccccc2c2cc(NC(=O)C(C)C)ccc21	none
O=C(Nc1ccc(NS(=O)(=O)c2ccccc2)cc1)c1ccccc1Cl	none (no result: TLR4-MyD88 BLA)
Cn1c(SCC(=O)Nc2ccccc2Br)nnc1-c1cnccn1	none (no result: TLR4-MyD88 BLA)
CCS(=O)(=O)c1ncc(Cl)c(C(=O)Nc2ccc(S(=O)(=O)N(C)c3ccccc3)cc2)n1	NOD2-RIPK2 inh 99.2, ABHD5-PLIN5 inh 77.7, TLR9-MyD88 block 55.4 (no result: TLR4-MyD88 BLA) | TLR9-MyD88 conf 53.9 | BLA counter-1 50.1 | TLR9 CHO tox 100.2 | ABHD5-PLIN5 conf 92.0 | HNF4 counter 98.7 | NOD2 RIPK2 conf 96.3 | BLA counter-2 53.7
CC1=Nc2ccc(C)cc2/C1=C/c1c(N)n2oc(C)cc2nc1=O	NOD2-RIPK2 inh 55.1, TLR9-MyD88 block 21.2! | TLR9-MyD88 conf inactive | BLA counter-1 inactive | TLR9 CHO tox inactive | NOD2 RIPK2 conf 41.5 | BLA counter-2 29.1
COc1ccc2oc(=O)c(-c3csc(Nc4cccc(O)c4)n3)cc2c1	NOD2-RIPK2 inh 30.6, TLR9-MyD88 block 35.8 | TLR9-MyD88 conf inactive | BLA counter-1 inactive | TLR9 CHO tox inactive | NOD2 RIPK2 conf 27.9 | BLA counter-2 46.7
CC1(C)C2CCC(CN)C1C2 (configuration not stated)	none (no result: TLR4-MyD88 BLA)
CCOC(=O)c1c(C)nc2sc(C(=O)Nc3ccc(C(C)=O)cc3)c(N)c2c1-c1ccc(OC)cc1	NOD2-RIPK2 inh 25.3, TLR9-MyD88 block 22.2 | TLR9-MyD88 conf inactive | BLA counter-1 inactive | TLR9 CHO tox 16.3 | NOD2 RIPK2 conf 49.1 | BLA counter-2 54.5
O=C(N[C@@H](Cc1cccnc1)C(=O)N1CCC[C@H]1C(=O)NC1CCCC1)C1CC1	none (no result: NOD2-RIPK2 inh, ABHD5-PLIN5 inh, TLR4-MyD88 BLA, TLR9-MyD88 block)
N#CCCN(C(=O)c1ccc2c(=O)n3c(nc2c1)CCCCC3)c1ccccc1	none (no result: TLR4-MyD88 BLA)
